Hits are enriched below; roughly 5.4% of the tested compounds scored in any of these assays.
Mdm2-MdmX inh = disrupts the human Mdm2-MdmX interaction; O15151+Q00987; SaOS-2 split-luciferase Mdm2/MdmX complementation, luminescence; 3% of 330,000 active; AID 485346; inhibition, % at 8 µM;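 active = inhibition of at least 50% at 8 µM in the primary screen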
Target sequence (O15151 whole entry, looked up): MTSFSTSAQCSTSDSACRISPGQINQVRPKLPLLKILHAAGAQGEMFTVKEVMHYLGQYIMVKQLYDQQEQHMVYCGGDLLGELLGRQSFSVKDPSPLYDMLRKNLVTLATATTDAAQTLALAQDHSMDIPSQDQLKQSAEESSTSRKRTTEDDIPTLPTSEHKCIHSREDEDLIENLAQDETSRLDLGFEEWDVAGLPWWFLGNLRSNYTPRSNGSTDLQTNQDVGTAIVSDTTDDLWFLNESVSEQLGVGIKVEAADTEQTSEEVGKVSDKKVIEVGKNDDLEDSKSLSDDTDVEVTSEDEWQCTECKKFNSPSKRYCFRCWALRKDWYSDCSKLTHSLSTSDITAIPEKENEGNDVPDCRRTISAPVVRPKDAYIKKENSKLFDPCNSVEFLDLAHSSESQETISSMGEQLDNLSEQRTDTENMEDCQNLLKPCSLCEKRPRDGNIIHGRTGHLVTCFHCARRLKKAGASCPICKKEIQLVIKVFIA
Target sequence (Q00987 whole entry, looked up): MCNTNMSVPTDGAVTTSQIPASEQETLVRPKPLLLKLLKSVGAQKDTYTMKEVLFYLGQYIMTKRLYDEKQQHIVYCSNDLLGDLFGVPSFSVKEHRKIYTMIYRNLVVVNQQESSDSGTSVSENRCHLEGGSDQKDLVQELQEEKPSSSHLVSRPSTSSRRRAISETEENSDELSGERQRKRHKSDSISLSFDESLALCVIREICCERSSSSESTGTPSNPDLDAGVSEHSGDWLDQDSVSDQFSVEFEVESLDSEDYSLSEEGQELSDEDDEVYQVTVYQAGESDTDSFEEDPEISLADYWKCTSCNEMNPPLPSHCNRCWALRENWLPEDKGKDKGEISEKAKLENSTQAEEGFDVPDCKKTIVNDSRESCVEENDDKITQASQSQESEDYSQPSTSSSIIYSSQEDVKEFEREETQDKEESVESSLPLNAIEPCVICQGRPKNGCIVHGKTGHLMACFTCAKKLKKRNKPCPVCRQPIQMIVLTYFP
Beta cell apopt = blocks beta cell apoptosis. 0.8% of 300,000 active. AID 435005. INS-1E cytokine-induced death, ATP luminescence, 48 h; percent of positive-control rescue, neutral wells zero. protection from apoptosis, % (concentration not given with the values);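 active = Every replicate reaches about 75%, or at least half do and their mean reaches it too, limit read from the data; inconclusive = At least half of replicates reach the limit but their mean does not; inactive = Under half of replicates reach the limit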;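 also: 0% = cytokine-treated negative control wells and 100% = positive control rescue; higher means more ATP so stronger rescue from cytokine killing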
Calb FLC = C. albicans growth modulation with fluconazole | C. albicans CaCi-2 (fluconazole-resistant clinical isolate) + fluconazole, Alamar Blue growth, 48 h | growth inhibition, % (no concentration beside the values) | 0.57% of 300,000 active | AID 1979;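 active = growth inhibition above about 58% in most replicates, limit read from the data, passing the limit was not always enough; inconclusive = exactly half the replicates above a set limit; inactive = most replicates below a set limit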;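 also: all wells also contain fluconazole at 8 µg/ml as a sub-toxic cotreatment; 0% = median of DMSO wells and 100% = median of geldanamycin control wells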
CSC inhib = blocks cancer stem cells. 1.1% of 300,000 active. cancer stem cell-like cells viability, luminescence. inhibition, % at 7.5 µM; in the data active = inhibition above about 75%; inconclusive = no clear call, values can overlap the other calls; tested in HMLE shEcad cells
MPTP block = permeability transition pore inhibition; isolated mouse mitochondria, Ca2+ swelling absorbance, 30 min; inhibition, % at 10 µM; 1.4% of 360,000 active; AID 602449;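 active = inhibition of 50% or more, scaled per plate between neutral and stimulator controls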;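 also: 0% = DMSO wells given calcium and 100% = 1 mM EGTA wells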
SKKanGAS inh = blocks kanamycin growth of S. pyogenes SKKanGAS strain | BacTiter-Glo, 6 h | inhibition, % at 7.5 µM | 1.3% of 300,000 active | AID 1662;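 active = mean replicate score, as percent of positive control median, at least 50; inconclusive = mean below 50 but one replicate at or above 50; inactive = mean and every replicate below 50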;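 also: strain carries kanamycin resistance gene driven by streptokinase promoter and grows in 40 µg/ml kanamycin; loss of luminescence reflects streptokinase promoter inhibition or plain growth inhibition; 0% = median of DMSO wells and 100% = positive control at its reference dose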
Mdm2 MdmX conf = human Mdm2/MdmX binding inhibition, confirmed | inhibition, % at 8 µM | luminescent assay | shares compounds with Mdm2-MdmX inh | 55% of 10,000 active; in the data active = inhibition above about 40%
FLuc counter = counter-screen for Mdm2/MdmX inhibitors: full-length luciferase; SaOS-2 full-length luciferase counterscreen, luminescence; AID 504607; shares compounds with Mdm2-MdmX inh; inhibition, % at 8 µM; 77% of 6,200 active;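 active = mean inhibition at 8 µM reaching about 37%, which flags the compound as non-specific, limit read from the data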;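 also: p53-null SaOS-2 cells with luciferase driven by a doxycycline-inducible promoter; compound on cells about two nights before reading with doxycycline added after day one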
* marks the source's active call; other numbers are inactive results; u = inconclusive; x = not tested or not shown.

SMILES	Mdm2-MdmX inh	Beta cell apopt	Calb FLC	CSC inhib	MPTP block	SKKanGAS inh	Mdm2 MdmX conf	others
CN(C)CCNC(=O)/C(=C/c1ccc(-c2cccc([N+](=O)[O-])c2)o1)NC(=O)c1ccccc1	43.3	1.3	-1.7	9.5	0.0	-6.6	x
Cc1nn(Cc2ccc(Cl)cc2Cl)c(Cl)c1/C=N/NC(=O)CNc1cccc(C(F)(F)F)c1	83.9*	20.3	-8.6	25.9	x	1.8	-0.6
C[C@@H]1C=CC(=O)O[C@@H]1c1ccc(C(F)(F)F)cc1	75.7*	6.3	-3.5	91.7*	x	4.1	69.2*	FLuc counter=9.1
CCN1C(=O)c2cccc3c(NC(=O)c4ccc(S(=O)(=O)N(C)C)cc4)ccc1c23	58.5*	-2.2	45.4	-4.0	-1.1	0.3	32.5	FLuc counter=63.5*
COc1cccc(CNC(=O)Cc2ccc(-c3ccccc3)cc2)c1	66.6*	-0.2	-2.0	x	1.3	21.5	58.9*	FLuc counter=61.5*
Cc1ccc(-n2nc3c(N4CCC(C(=O)NCc5ccccc5C)CC4)nnc(C)c3c2C)cc1	95.8*	31.8	-15.8	46.4	-1.0	4.8	31.9
CC(=O)Nc1ccc(NC2=Nc3ccccc3N3C2=Nc2c(c(C)nn2-c2ccccc2)C3c2ccccc2)cc1 (configuration not stated)	84.1*	57.8	-1.7	-0.5	2.3	15.7	89.7*	FLuc counter=32.1
Cc1ccc(NC(=O)CCC(=O)N/N=C/c2ccc(O)cc2O)cc1	22.2	11.0	3.9	27.0	0.1	8.5	x
Cc1cc(OC(C)C(=O)NC2CC(C)(C)NC(C)(C)C2)c2c(C)c(C)c(=O)oc2c1 (configuration not stated)	x	x	x	x	0.4	x	x
O=C(Cc1ccccc1)NCc1ccc2c(c1)OCO2	-6.1	-7.2	-25.8	6.0	-4.1	-3.9	x
CCOc1ccc(C(CC(=O)O)NC(=O)c2cccs2)cc1 (configuration not stated)	-15.2	-7.7	-2.2	-6.4	0.2	0.4	x
Cn1nnnc1Sc1ncnc2scc(-c3ccc(C(F)(F)F)cc3)c12	97.8*	12.5	x	93.9*	1.1	x	98.8*	FLuc counter=50.0*
CCN(CC(=O)Nc1c(F)cccc1F)C(=O)c1cc(-c2cccs2)nn1-c1ccccc1	59.6*	-2.0	-1.9	x	-0.3	7.5	39.8	FLuc counter=85.6*
COc1ccc(NC(=O)Nc2ccccc2OC)cc1	-26.8	6.8	-19.9	-19.6	-0.7	3.0	x
CCCNC(=O)C1Cc2cc(S(=O)(=O)N3CCCC3)ccc2N1C(C)=O (configuration not stated)	0.1	x	-4.1	-12.8	-2.6	-3.0	x
CCN(CC)C(=O)[C@H]1C[C@H](CC(=O)NC/C=C(\C)CCC=C(C)C)C(=O)N2CCc3c([nH]c4cc(CCC(=O)N(C)C)ccc34)[C@]12C	67.6*	x	x	x	1.6	x	10.4
CCCCOc1ccc(-c2cc(C(=O)NNC(=S)NCC)c3ccccc3n2)cc1	80.1*	80.3*	72.0	99.7*	33.5	63.0*	74.5*	FLuc counter=127.3*
O=C1N(c2ccccc2C(F)(F)F)O[C@]1(c1ccccc1)C1CCCCC1	85.4*	-3.7	x	69.9	-0.4	x	62.0*	FLuc counter=50.8*
O=C1CC(c2cc(Br)ccc2F)c2cc3c(cc2N1)CCC3 (configuration not stated)	65.9*	40.2	0.7	82.4*	0.0	-4.1	55.8*	FLuc counter=95.0*
CCOc1ccc2nc(NC(=O)CSc3nc(SC)ns3)sc2c1	-9.4	-2.7	45.2	-2.0	7.8	18.8	x
Cc1cccc(NC(=O)c2cc(-c3cc(C)ccc3O)n[nH]2)c1	-72.0	-6.7	20.0	-5.1	1.2	-2.6	x
c1ccc(OCc2nc3ccccc3s2)cc1	-65.8	-3.5	0.3	-10.6	1.3	1.4	x
Cc1ccccc1NS(=O)(=O)c1ccc2c3c(cccc13)C(=O)N2C	52.8*	x	12.8	-9.9	2.6	15.0	49.3*	FLuc counter=100.1*
Cc1cc(NC(=O)COC(=O)c2c(Cl)cccc2Cl)no1	88.1*	-3.9	x	x	-0.1	x	58.6*	FLuc counter=53.8*
CCOC(=O)N1CCN(CC(=O)Nc2c(C(=O)OC)[nH]c3cccc(Cl)c23)CC1	-12.5	2.4	-0.1	4.0	-1.8	-3.2	x
SMILES	Mdm2-MdmX inh	Beta cell apopt	Calb FLC	CSC inhib	MPTP block	SKKanGAS inh	Mdm2 MdmX conf	others
COc1cc(NC(=O)c2cc3ccccc3cc2OC)ccc1NC(=O)c1cccs1	58.0*	18.6	-10.6	2.9	-0.1	34.1	57.4*	FLuc counter=90.4*
O=C(Nc1ccc(Cl)c([N+](=O)[O-])c1)c1ccc(NCCCN2CCOCC2)c([N+](=O)[O-])c1	97.4*	12.2	27.2	x	-0.1	10.6	23.6
O=S(=O)(c1ccccc1)c1nnn2c1nc(NC1CCN(Cc3ccccc3)CC1)c1ccccc12	53.8*	24.2	-2.7	16.8	-2.9	8.1	33.4
CC(C)(C)[C@@H]1COC(=O)[C@H](Cc2ccc(F)cc2)C/C=C\C[C@@H](CC(=O)N(CCO)Cc2ccccc2)C(=O)N1	1.5	-6.9	x	x	-0.6	x	x
C=CCOC(=O)C1=C(C)Nc2[nH]c(=O)[nH]c(=O)c2C1c1ccccc1 (configuration not stated)	-12.1	-11.0	x	-10.3	2.5	x	x
O=C(Cc1csc(Nc2nc(=S)[nH]c3ccccc23)n1)NCc1ccccc1Cl	92.3*	62.4	12.9	x	-0.1	-1.6	-11.2
CCCCCCCCCCOC(=O)Cn1c(COc2ccc(Cl)cc2)[n+](C)c2ccccc21	78.0*	122.2*	u	108.6*	0.2	108.4*	74.0*	FLuc counter=59.4*
Cc1cc(C)c(C)c(C(=O)c2ccccc2C(=O)O)c1C	-12.3	-3.6	28.4	-18.7	0.5	-12.3	x
Cc1ccc(NC(=O)c2cc(C(C)(C)C)nn2Cc2ccccc2)cc1	74.3*	x	0.8	x	44.1	25.2	55.5*	FLuc counter=59.2*
Cc1ccc2oc(C(=O)Nc3ccc(S(=O)(=O)Nc4onc(C)c4C)cc3)cc(=O)c2c1	15.7	-7.3	-3.3	-12.1	-1.1	42.4	x
Cc1cc(Oc2ccc(C(C)(C)C)cc2)nc(N2CCOCC2)n1	-18.5	2.0	12.7	25.3	1.0	17.2	x
COc1ccc(N2CCN(C(CNC(=O)C(C)(C)C)c3cccnc3)CC2)cc1 (configuration not stated)	-39.6	-4.3	3.3	-6.2	0.0	-0.6	x
Cc1cc(C(=O)COC(=O)c2ccccc2O)c(C)n1Cc1cccs1	96.9*	7.9	-10.6	5.4	-0.8	7.5	94.2*	FLuc counter=21.1
CCN(CC)c1nc(C#N)cc(-c2ccc(OC)cc2)n1	53.8*	21.6	-11.2	-1.9	5.7	20.3	65.0*	FLuc counter=47.0*
CC(=O)N1c2ccccc2NC(=O)C1(C)C	15.3	3.4	-6.8	-3.0	-0.4	-4.3	x
CC(=O)c1nn(-c2cccc(Br)c2)cc1C(=O)c1ccc2ccccc2c1	63.2*	9.4	-8.1	x	-3.9	2.3	30.0
COc1cc(C(=O)NCc2cccc(Cl)c2)ccc1OCC(=O)N1CCOCC1	1.3	x	-1.6	-11.3	-0.5	-5.1	x
COc1cc(C#Cc2c(-c3cncn3C)n(C)c3ccc(Br)cc23)cc(OC)c1	75.0*	3.5	x	x	0.3	x	-3.2
COC(=O)C1=C(C)N(Cc2ccccc2)C(=NCC(C)C)N[C@H]1c1cccc(F)c1	78.8*	-13.6	x	x	1.5	x	44.9*	FLuc counter=45.4*
COc1ccc(C23CC4CC(CC(C4)C2)C3)cc1C(=O)NCCN(C)C	61.9*	19.8	11.1	3.6	38.1	-3.9	22.8

Assay outcomes from PubChem.
